22 compounds from PubChem BioAssay (EPA / NIEHS) can be followed below.

Experiment [1] has as its target D(1A) dopamine receptor (Homo sapiens) (UniProt P21728). Kind of experiment: NVS_GPCR_hDRD1: NovaScreen (NVS) G Protein-Coupled Receptor Assay for human Dopamine Receptor D1 (DRD1) (AID 2283269). In a few lines: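 Cell-free competition with radioligand, filter-trapped and scintillation-counted 1 h post-dose, using HEK293-derived human D1 preparation. Duplicate single-point testing at 25 uM first, then concentration series for actives; DMSO served as baseline, loss-of-signal scored.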

The target of experiment [2] is human Thromboxane A2 Receptor (TXA2), TBXA2R (gene 6915) (UniProt P21731). Kind of experiment: NVS_GPCR_hTXA2: NovaScreen (NVS) G Protein-Coupled Receptor Assay for human Thromboxane A2 Receptor (TXA2) (AID 2283282).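 Also: actives reduce bound radioligand signal relative to DMSO baseline.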 In a few lines:
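Biochem binding, human platelets, cell-free; competitive radioligand displacement; 1 h; filter radiodetection. 25 uM duplicate primary, conc. series secondary; DMSO neg. ctrl.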

The target of experiment [3] is human Orphanin, Opioid Related Nociceptin Receptor 1 (ORL1), OPRL1 (gene 4987) (UniProt P41146). Briefly: NVS_GPCR_hORL1: NovaScreen (NVS) G Protein-Coupled Receptor Assay for human Orphanin, Opioid Related Nociceptin Receptor 1 (ORL1) (AID 2283283). In a few lines:
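Filter-based radioligand displacement with receptor extracted from HEK293 cells, read 1 hour after dosing by scintillation counting. Duplicate single-point screen at 25 uM; qualifying chemicals then run in concentration-response to 50 uM, analysed relative to DMSO.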

Experiment [4] has as its target human Opioid Receptor Mu (Opiate Mu), OPRM1 (gene 4988) (UniProt P35372). Kind of experiment: NVS_GPCR_hOpiate_mu: NovaScreen (NVS) G Protein-Coupled Receptor Assay for human Opioid Receptor Mu (Opiate Mu) (AID 2283290).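 Also: hits lower bound tracer signal versus DMSO meaning displacement of the ligand.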 In a few lines:
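Primary screen in duplicate at 25 uM, with actives followed in concentration series. CHO-derived receptor membranes, cell-free; bound radioligand read by scintillation counting after filtration at 2.5 h, decrease scored against DMSO.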

For experiment [5], the target named is Muscarinic acetylcholine receptor M2 (Homo sapiens) (UniProt P08172). Briefly: NVS_GPCR_hM2: NovaScreen (NVS) G Protein-Coupled Receptor Assay for human Muscarinic, M2 Receptor (AID 2283273). In a few lines: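 Radioligand displacement on human M2 receptor membranes from CHO cells, 1 h incubation, filtration with scintillation counting. Primary screen in duplicate at 25 uM; actives retested in concentration series; loss of signal fitted versus DMSO.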
Sequence of Muscarinic acetylcholine receptor M2 (Homo sapiens) (P08172 whole entry, looked up): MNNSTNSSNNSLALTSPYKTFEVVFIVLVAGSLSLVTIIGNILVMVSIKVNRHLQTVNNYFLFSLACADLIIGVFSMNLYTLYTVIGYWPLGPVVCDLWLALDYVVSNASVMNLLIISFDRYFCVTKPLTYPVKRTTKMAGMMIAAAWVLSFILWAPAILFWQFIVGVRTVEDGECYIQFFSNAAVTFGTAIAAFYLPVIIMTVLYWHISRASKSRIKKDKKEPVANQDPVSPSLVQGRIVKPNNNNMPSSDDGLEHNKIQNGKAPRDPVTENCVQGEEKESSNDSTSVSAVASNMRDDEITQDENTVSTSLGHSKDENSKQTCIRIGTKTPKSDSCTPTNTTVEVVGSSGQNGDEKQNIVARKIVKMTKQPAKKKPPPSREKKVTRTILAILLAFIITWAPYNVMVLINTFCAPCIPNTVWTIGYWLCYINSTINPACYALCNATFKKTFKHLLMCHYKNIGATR

The target of experiment [6] is human Neurokinin, NK2 Receptor, TACR2 (gene 6865) (UniProt P21452). Kind of experiment: NVS_GPCR_hNK2: NovaScreen (NVS) G Protein-Coupled Receptor Assay for human Neurokinin, NK2 Receptor (AID 2283278).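 Also: actives reduce bound radioligand signal relative to DMSO baseline.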 The method in brief: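 Cell-free radioligand binding using receptor protein extracted from CHO cells; readings taken 4 hours after chemical dosing by filter-based scintillation counting. Primary screen ran single concentration (25 uM) in duplicate; actives followed up in concentration series, loss-of-signal versus DMSO baseline.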
Sequence of human Neurokinin, NK2 Receptor, TACR2 (gene 6865) (P21452 whole entry, looked up): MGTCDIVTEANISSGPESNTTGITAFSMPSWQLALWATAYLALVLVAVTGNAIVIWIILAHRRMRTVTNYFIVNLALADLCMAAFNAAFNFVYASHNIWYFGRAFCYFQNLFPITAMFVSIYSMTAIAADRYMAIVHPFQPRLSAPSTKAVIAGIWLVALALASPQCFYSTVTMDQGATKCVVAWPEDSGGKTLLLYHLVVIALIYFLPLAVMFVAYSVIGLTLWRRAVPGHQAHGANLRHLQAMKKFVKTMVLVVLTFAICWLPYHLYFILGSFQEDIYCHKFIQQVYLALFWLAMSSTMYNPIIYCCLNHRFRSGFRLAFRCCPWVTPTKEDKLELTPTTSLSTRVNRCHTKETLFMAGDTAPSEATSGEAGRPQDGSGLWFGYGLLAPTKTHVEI

Experiment [7] has as its target human Purinergic Receptor P2Y, P2RY1 (gene 5028) (UniProt P47900). Briefly: NVS_GPCR_hPY2: NovaScreen (NVS) G Protein-Coupled Receptor Assay for human Purinergic Receptor P2Y (AID 2283281). In a few lines: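 Cell-free radioligand binding using U937-derived protein, 1 h after dosing, filter-based scintillation counting. Screened in duplicate at 25 uM; actives rerun as concentration-response up to 50 uM; loss of signal versus DMSO.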

The subject of experiment [8] is 5-hydroxytryptamine receptor 2C (pig). Kind of experiment: NVS_GPCR_p5HT2C: NovaScreen (NVS) G Protein-Coupled Receptor Assay for pig Serotonin, 5-Hydroxytryptamine Receptor 2C (5HT2C) (AID 2283288). The method in brief:
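Pig choroid plexus membranes; radioligand competitive binding, filter-based scintillation counting, read 1 h after dosing. Primary screen in duplicate at 25 uM; actives then run as concentration series; loss of signal versus DMSO baseline.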

Experiment [9] concerns the target mouse Cholecystokinin, CCK2 Receptor (CCKB), Cckbr (gene 12426) (UniProt P56481). Kind of experiment: NVS_GPCR_mCKKBCentral: NovaScreen (NVS) G Protein-Coupled Receptor Assay for mouse Cholecystokinin, CCK2 Receptor (CCKB) (AID 2283293). In a few lines: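 Radioligand displacement binding on mouse forebrain membranes, 2 h exposure, filter-based scintillation counting. Primary screen in duplicate at 25 uM; actives (e.g. ≥30% inhibition) retested in concentration-response up to 50 uM; loss of binding signal relative to DMSO.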

Inconclusive results are not listed. Active and inactive are the calls of the source. The calls were made as follows: active = hit-call score of the fitted dose curve at least 0.9, where 1 is the maximum; inconclusive = response in the unintended direction; inactive = score below 0.9.

Sequence of human Opioid Receptor Mu (Opiate Mu), OPRM1 (gene 4988) (P35372 whole entry, looked up): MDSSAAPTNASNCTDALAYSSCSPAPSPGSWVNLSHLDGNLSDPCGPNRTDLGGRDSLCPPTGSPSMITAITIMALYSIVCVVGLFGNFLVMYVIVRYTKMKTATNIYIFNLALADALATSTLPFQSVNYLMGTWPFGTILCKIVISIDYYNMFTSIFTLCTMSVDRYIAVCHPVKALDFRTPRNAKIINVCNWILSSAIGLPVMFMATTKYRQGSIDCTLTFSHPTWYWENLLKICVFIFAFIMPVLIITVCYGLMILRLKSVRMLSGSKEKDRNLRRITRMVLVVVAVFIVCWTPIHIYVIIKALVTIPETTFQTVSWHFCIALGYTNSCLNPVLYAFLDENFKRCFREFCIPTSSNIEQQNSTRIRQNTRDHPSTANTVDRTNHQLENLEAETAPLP
Sequence of human Thromboxane A2 Receptor (TXA2), TBXA2R (gene 6915) (P21731 whole entry, looked up): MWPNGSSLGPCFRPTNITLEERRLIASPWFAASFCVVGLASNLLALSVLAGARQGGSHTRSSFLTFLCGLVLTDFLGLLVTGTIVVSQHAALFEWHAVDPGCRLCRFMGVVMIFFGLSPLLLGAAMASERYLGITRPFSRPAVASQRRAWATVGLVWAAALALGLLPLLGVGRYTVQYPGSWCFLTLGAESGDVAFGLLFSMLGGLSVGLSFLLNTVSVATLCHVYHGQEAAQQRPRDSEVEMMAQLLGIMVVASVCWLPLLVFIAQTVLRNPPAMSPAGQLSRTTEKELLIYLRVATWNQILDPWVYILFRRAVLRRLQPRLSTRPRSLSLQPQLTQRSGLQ
Sequence of D(1A) dopamine receptor (Homo sapiens) (P21728 whole entry, looked up): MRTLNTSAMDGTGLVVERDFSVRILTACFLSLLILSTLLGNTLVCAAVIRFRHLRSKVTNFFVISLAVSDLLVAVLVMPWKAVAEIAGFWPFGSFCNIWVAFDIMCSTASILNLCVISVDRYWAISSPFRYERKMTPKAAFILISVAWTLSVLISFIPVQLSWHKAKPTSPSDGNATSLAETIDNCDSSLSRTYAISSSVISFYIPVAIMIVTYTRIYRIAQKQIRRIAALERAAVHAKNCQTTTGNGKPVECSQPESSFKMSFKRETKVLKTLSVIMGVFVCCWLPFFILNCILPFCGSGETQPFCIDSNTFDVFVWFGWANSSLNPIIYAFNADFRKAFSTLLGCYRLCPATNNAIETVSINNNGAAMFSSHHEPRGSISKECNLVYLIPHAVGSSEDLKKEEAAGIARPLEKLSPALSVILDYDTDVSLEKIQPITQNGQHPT
Sequence of human Orphanin, Opioid Related Nociceptin Receptor 1 (ORL1), OPRL1 (gene 4987) (P41146 whole entry, looked up): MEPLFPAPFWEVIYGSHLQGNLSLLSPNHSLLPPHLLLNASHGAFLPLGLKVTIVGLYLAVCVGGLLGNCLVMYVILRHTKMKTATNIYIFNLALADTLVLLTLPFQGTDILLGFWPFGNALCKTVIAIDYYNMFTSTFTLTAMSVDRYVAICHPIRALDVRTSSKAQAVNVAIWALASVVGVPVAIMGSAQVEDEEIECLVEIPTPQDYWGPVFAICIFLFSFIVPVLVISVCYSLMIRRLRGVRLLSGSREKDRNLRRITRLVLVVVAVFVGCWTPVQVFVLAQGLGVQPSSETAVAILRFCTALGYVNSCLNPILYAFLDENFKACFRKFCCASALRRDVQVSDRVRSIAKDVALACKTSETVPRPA
Sequence of mouse Cholecystokinin, CCK2 Receptor (CCKB), Cckbr (gene 12426) (P56481 whole entry, looked up): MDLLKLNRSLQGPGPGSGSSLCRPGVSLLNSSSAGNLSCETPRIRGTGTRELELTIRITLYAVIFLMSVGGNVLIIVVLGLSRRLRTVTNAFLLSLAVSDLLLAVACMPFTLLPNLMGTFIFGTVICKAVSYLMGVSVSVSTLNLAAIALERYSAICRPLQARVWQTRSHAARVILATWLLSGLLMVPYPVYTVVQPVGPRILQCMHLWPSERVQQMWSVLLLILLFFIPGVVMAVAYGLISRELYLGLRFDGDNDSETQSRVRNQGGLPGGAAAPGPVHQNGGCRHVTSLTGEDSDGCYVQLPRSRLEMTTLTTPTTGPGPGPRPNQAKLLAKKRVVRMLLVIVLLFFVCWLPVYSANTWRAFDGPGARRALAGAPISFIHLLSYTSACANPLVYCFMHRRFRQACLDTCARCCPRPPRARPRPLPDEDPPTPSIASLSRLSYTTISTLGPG
Sequence of human Purinergic Receptor P2Y, P2RY1 (gene 5028) (P47900 whole entry, looked up): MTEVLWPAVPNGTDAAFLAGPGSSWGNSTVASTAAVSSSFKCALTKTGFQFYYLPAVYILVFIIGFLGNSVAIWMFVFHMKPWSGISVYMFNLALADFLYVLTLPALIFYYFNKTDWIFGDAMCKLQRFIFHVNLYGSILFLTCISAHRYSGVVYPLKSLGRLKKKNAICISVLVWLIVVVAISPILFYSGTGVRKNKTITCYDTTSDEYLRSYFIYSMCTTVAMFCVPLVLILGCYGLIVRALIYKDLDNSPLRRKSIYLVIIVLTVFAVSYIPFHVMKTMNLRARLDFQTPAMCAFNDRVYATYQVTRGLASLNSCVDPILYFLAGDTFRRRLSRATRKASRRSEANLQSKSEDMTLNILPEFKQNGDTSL

The term AC50 denotes the concentration at which the activity in the assay is half-maximal. `N#CCCC(Br)(C#N)CBr` (stereo unspecified): the AC50 is 11 µM (active) in [1], 0.594 µM (active) in experiment [2], 4.83 µM (active) in experiment [3] and 20.6 µM (active) in experiment [4]. Turning to `BrCCCCBr`, in experiment [5], the call was inactive.

`O=S(=O)(C(Cl)(Cl)Cl)C(Cl)(Cl)Cl`: the AC50 is 13.8 µM (active) in experiment [1] and 7.84 µM (active) in [4].

With `O=[N+]([O-])c1ccc(Nc2ccccc2)cc1`, the AC50 in [1] is 8.91 µM (active).

Take `CCOC(=O)CCN(SN(C)C(=O)Oc1cccc2c1OC(C)(C)C2)C(C)C`: the call in experiment [6] was inactive. As to `O=C1C=CC(=O)c2ccccc21`, the AC50 in experiment [1] is 4.98 µM (active); in [6] it was 1.1 µM (active). `Cc1cc(Cl)ccc1OC(C)C(=O)O` (stereo unspecified): the compound was classed as inactive in experiment [7]. Take `CCOC(=O)C(SP(=S)(OC)OC)c1ccccc1` (stereo unspecified): in [6], the compound was called inactive. For `Nc1ccc(N)cc1`, the AC50 in [5] was 9.36 µM (active); in experiment [6], 5.13 µM (active). Regarding `OCCN(CCO)CCO`, the compound was classed as inactive in experiment [5]. As for `O=C(O)COc1cc(Cl)c(Cl)cc1Cl`, the call in experiment [2] was inactive. The same measure, in the same setting: with `Oc1cccc(-c2ccccc2)c1` the entry was “inactive”. Take `CCOP(=O)(OCC)OC(=CCl)c1ccc(Cl)cc1Cl`: in [2], the AC50 is 0.35 µM (active).

For `OC(Cc1ccccc1Cl)(Cn1[nH]cnc1=S)C1(Cl)CC1` (stereo unspecified), in experiment [1], the compound was called inactive. For the same compound, the AC50 in experiment [6] was 15.3 µM (active).

For the compound `Oc1cc(Cl)c(Cl)cc1Cl`, the AC50 in [8] was 10.2 µM (active). In the case of `CCOP(=S)(OCC)SCS(=O)(=O)C(C)(C)C`, the compound was called inactive in experiment [2]. With `Oc1c(Cl)cc(Cl)cc1Cl`, the call in experiment [9] was inactive. Take `O=c1oc2ccccc2c(O)c1C(CC(O)c1ccc(-c2ccc(Br)cc2)cc1)c1ccccc1` (stereo unspecified): the AC50 in experiment [6] is 23.9 µM (active); in experiment [2], 12.2 µM (active); in experiment [4], 13.7 µM (active).

As to `CN(C)C(=S)S`, the AC50 in [6] was 4 µM (active); in experiment [3] it was 25 µM (active); in [4], 6.66 µM (active). With `[Cl][Sn]([c]1ccccc1)([c]1ccccc1)[c]1ccccc1`, the AC50 was 0.6 µM (active) in [1], 2.13 µM (active) in [6], 1.29 µM (active) in experiment [2] and 0.664 µM (active) in [4].

Consider `CCN(N=O)C(N)=O`, for which the result in experiment [6] was inactive.

As for `CC(C=O)Cc1ccc2c(c1)OCO2` (stereo unspecified), in experiment [1], the compound was classed as inactive.
